Shown is part of a subset that was picked to be rich in the strongest signals.
What was measured:
Test in all cases: glycan array binding signal (z-score within array); higher = stronger binding
Conditions in all cases: glycan notation: IUPAC condensed, linker removed
[1] = target: Fuc(a1-2)Gal(b1-3)GalNAc(b1-3)Gal
Outline: (§1)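 Glycan array data were curated from 3228 arrays in the Consortium for Functional Glycomics database and kept only where the protein sequence was available. Glycan names were converted to IUPAC-condensed notation, and columns mapping to the same glycan were averaged. The binding signal is a within-array Z-score, averaged across arrays of the same protein sequence at different concentrations or buffers and across linkers. Negative Z-scores can be read as non-binding.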

[2] = target: Fuc(a1-2)Gal(b1-3)[Fuc(a1-4)]GlcNAc(b1-3)[Gal(b1-4)GlcNAc(b1-6)]Gal(b1-4)Glc
Outline: as §1

Fuc(a1-2)Gal(b1-4)GlcNAc = target: Fuc(a1-2)Gal(b1-4)GlcNAc
Outline: as §1

[3] = target: Fuc(a1-2)Gal(b1-4)GlcNAc(b1-3)GalNAc
Outline: as §1

[4] = target: Fuc(a1-2)Gal(b1-4)GlcNAc6S
Outline: as §1

Fuc(a1-2)Gal6S(b1-4)Glc = target: Fuc(a1-2)Gal6S(b1-4)Glc
Outline: as §1

Fuc(a1-2)[Gal(a1-3)]Gal = target: Fuc(a1-2)[Gal(a1-3)]Gal
Outline: as §1

[5] = target: Fuc(a1-2)[Gal(a1-3)]Gal(b1-4)GlcNAc
Outline: as §1

[6] = target: Fuc(a1-2)[Gal(a1-3)]Gal(b1-4)GlcNAc(b1-2)Man(a1-3)[Fuc(a1-2)[Gal(a1-3)]Gal(b1-4)GlcNAc(b1-2)Man(a1-6)]Man(b1-4)GlcNAc(b1-4)GlcNAc
Outline: as §1

[7] = target: Fuc(a1-2)[GalNAc(a1-3)]Gal(b1-3)GlcNAc(b1-2)Man(a1-3)[Fuc(a1-2)[GalNAc(a1-3)]Gal(b1-3)GlcNAc(b1-2)Man(a1-6)]Man(b1-4)GlcNAc(b1-4)GlcNAc
Outline: as §1

[8] = target: Fuc(a1-2)[GalNAc(a1-3)]Gal(b1-4)GlcNAc
Outline: as §1

[9] = target: Fuc(a1-2)[GalNAc(a1-3)]Gal(b1-4)GlcNAc(b1-2)Man(a1-3)[Fuc(a1-2)[GalNAc(a1-3)]Gal(b1-4)GlcNAc(b1-2)Man(a1-6)]Man(b1-4)GlcNAc(b1-4)GlcNAc
Outline: as §1

[10] = target: Fuc(a1-2)[GalNAc(a1-3)]Gal(b1-4)GlcNAc(b1-3)Gal(b1-4)GlcNAc
Outline: as §1

[11] = target: Fuc(a1-2)[GalNAc(a1-3)]Gal(b1-4)GlcNAc(b1-3)Gal(b1-4)GlcNAc(b1-3)Gal(b1-4)GlcNAc
Outline: as §1

[12] = target: Fuc(a1-3)[Gal(b1-4)]GlcNAc
Outline: as §1

Fuc(b1-3)GlcNAc = target: Fuc(b1-3)GlcNAc
Outline: as §1

[13] = target: Gal(a1-3)Gal(b1-3)GlcNAc(b1-2)Man(a1-3)[Gal(a1-3)Gal(b1-3)GlcNAc(b1-2)Man(a1-6)]Man(b1-4)GlcNAc(b1-4)GlcNAc
Outline: as §1

[14] = target: Gal(a1-3)Gal(b1-4)GlcNAc(b1-3)GalNAc
Outline: as §1

[15] = target: Gal(a1-3)Gal(b1-4)[Fuc(a1-3)]GlcNAc
Outline: as §1

Gal(a1-6)Glc = target: Gal(a1-6)Glc
Outline: as §1

Gal(b1-3)Gal = target: Gal(b1-3)Gal
Outline: as §1

[16] = target: Gal(b1-3)GalNAc(b1-3)Gal(a1-4)Gal(b1-4)Glc
Outline: as §1

Gal(b1-3)GlcNAc = target: Gal(b1-3)GlcNAc
Outline: as §1

[17] = target: Gal(b1-4)GlcNAc(a1-6)Gal(b1-4)GlcNAc
Outline: as §1

[18] = target: GlcNAc(a1-3)Gal(b1-4)GlcNAc
Outline: as §1

[19] = target: GlcNAc(a1-4)Gal(b1-3)GlcNAc
Outline: as §1

[20] = target: GlcNAc(b1-4)GlcNAc(b1-4)GlcNAc(b1-4)GlcNAc(b1-4)GlcNAc(b1-4)GlcNAc
Outline: as §1

Kdn(a2-3)Gal(b1-4)Glc = target: Kdn(a2-3)Gal(b1-4)Glc
Outline: as §1

[21] = target: Neu5Ac(a2-3)Gal(b1-3)GlcNAc6S
Outline: as §1

[22] = target: Neu5Ac(a2-3)Gal(b1-3)[Fuc(a1-4)]GlcNAc(b1-3)Gal(b1-3)[Fuc(a1-4)]GlcNAc
Outline: as §1

B1: GH98CBM51-1 (Streptococcus pneumoniae) (protein)
chain: MTYLSDMDWSSATHGDIDKTKTVQKDAPFTTGNKGEHTKISLLTSDDKVKYFDKGIGTVADSPSVISYDISGQGFEKFETYIGIDQSANSSRSDHAVVDRIEIEIDGKVVYSSSVTNPEGFRYNTQAQFISVTIPQNAKKISLKSFAGEHTWGDEVVFADAKLIKTVST
glycan array binding signal (z-score) [1]: -0.187
glycan array binding signal (z-score) [2]: -0.19
glycan array binding signal (z-score) (Fuc(a1-2)Gal(b1-4)GlcNAc): -0.191
glycan array binding signal (z-score) [3]: -0.194
glycan array binding signal (z-score) [4]: -0.194
glycan array binding signal (z-score) (Fuc(a1-2)Gal6S(b1-4)Glc): -0.185
glycan array binding signal (z-score) (Fuc(a1-2)[Gal(a1-3)]Gal): 5.96
glycan array binding signal (z-score) [5]: 5.12
glycan array binding signal (z-score) [6]: 8.05
glycan array binding signal (z-score) [7]: -0.122
glycan array binding signal (z-score) [8]: 5.07
glycan array binding signal (z-score) [9]: 5.04
glycan array binding signal (z-score) [10]: 5.55
glycan array binding signal (z-score) [11]: 4.91
glycan array binding signal (z-score) [12]: -0.192
glycan array binding signal (z-score) (Fuc(b1-3)GlcNAc): -0.193
glycan array binding signal (z-score) [13]: -0.171
glycan array binding signal (z-score) [14]: -0.191
glycan array binding signal (z-score) [15]: -0.186
glycan array binding signal (z-score) (Gal(a1-6)Glc): -0.186
glycan array binding signal (z-score) (Gal(b1-3)Gal): -0.181
glycan array binding signal (z-score) [16]: -0.191
glycan array binding signal (z-score) (Gal(b1-3)GlcNAc): -0.188
glycan array binding signal (z-score) [17]: -0.186
glycan array binding signal (z-score) [18]: -0.193
glycan array binding signal (z-score) [19]: -0.189
glycan array binding signal (z-score) [20]: -0.195
glycan array binding signal (z-score) (Kdn(a2-3)Gal(b1-4)Glc): -0.191
glycan array binding signal (z-score) [21]: -0.196
glycan array binding signal (z-score) [22]: -0.184

Reference: the supplement of paper PMC8728848
